Screening results from PubChem BioAssay.
proKLK7 act – proKLK7 (human) activation, primary screen | P49862 | purified proKLK7, EDANS-DABCYL substrate fluorescence; 100% is mature enzyme control, 0% vehicle | activation, % at 7 µM | 0.9% of 370,000 active;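 active = activation above the mean of all tested compounds plus 3 SD, computed per campaign excluding outliers beyond control limits, cut at about 13% in these data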
V-ATPase pH – alters yeast V-ATPase proton transport | S. cerevisiae, pHLuorin cytosolic pH fluorescence | response, % at 10 µM | 0.37% of 350,000 active; in the data active = response mostly above about 7.3%, no sharp cut-off; inactive = mostly below about 5.4%; note: actives read high
ADAM17 inh – ADAM17 inhibition, QFRET primary screen | inhibition, % at 6.95 µM | P78536 | 0.83% of 370,000 active | recombinant ADAM17, EDANS/DABCYL FRET peptide cleavage | AID 720648;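 active = inhibition above the mean of compounds lying between control limits plus 3 SD, set per campaign, cut at about 8.5% in these data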;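 note: 0% = DMSO-only wells as the low control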
ADAM10 inh – inhibitors of human ADAM10; 0.62% of 370,000 active; AID 720582; inhibition, % at 7 µM; recombinant ADAM10, EDANS/DABCYL FRET peptide cleavage, 3 h;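 active = inhibition above a per-campaign cutoff equal to the mean of compounds falling between control-based bounds plus 3 SD, cut at about 20% in these data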;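 note: 0% = DMSO wells while the 100% control is not disclosed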
Target sequence (O14672 214-748 limits assumed): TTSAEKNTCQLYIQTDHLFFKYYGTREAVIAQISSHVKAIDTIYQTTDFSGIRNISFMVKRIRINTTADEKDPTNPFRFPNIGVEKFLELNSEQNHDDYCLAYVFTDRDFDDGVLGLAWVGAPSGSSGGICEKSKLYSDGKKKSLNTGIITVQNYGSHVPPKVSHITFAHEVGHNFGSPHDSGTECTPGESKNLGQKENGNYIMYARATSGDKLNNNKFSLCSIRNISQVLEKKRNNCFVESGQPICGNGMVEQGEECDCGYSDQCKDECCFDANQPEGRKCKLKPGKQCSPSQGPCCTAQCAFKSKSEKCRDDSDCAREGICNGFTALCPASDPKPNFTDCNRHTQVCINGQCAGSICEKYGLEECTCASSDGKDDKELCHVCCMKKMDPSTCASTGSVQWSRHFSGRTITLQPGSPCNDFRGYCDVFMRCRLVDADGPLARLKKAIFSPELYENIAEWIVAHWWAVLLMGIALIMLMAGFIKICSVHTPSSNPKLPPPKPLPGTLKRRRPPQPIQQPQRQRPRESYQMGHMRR
proKLK7 act conf – proKLK7 activation, confirmation; shares compounds with proKLK7 act; purified proKLK7, EDANS-DABCYL substrate fluorescence; scaled: vehicle 0, mature enzyme 100; activation, % at 7 µM; 68% of 3,200 active; AID 686949;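 active = activation, as change over the incubation, above the mean of all tested compounds plus 3 SD, cut at about 13% in these data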
EDANS-DABCYL int – fluorescence interference counter-screen for KLK7 activators; 80% of 3,200 active; AID 686952; activation, % at 7 µM; EDANS-DABCYL substrate fluorescence interference, no enzyme, 4 h; solvent 0%, active enzyme control 100%; shares compounds with proKLK7 act;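 active = activation above the all-compound mean plus 3 SD, ignoring values outside control-based bounds, cut at about 4.8% in these data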;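 note: value is the 4 h activation minus the activation read at time zero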
K7 EDANS ctr – EDANS fluorescence interference in dose response, no enzyme; shares compounds with proKLK7 act; EDANS-DABCYL peptide fluorescence interference; EC50, µM; 20% of 250 active;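 active = compounds that raise the fluorescence signal in this interference counterscreen, with EC50 at or below 10 µM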;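 note: intact quenched peptide substrate alone read at 355 nm excitation and 520 nm emission; signal is fluorescence gain from T0 to T4 after four hours at room temperature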
Active calls of the source: *; i = inactive; / = no result shown. Compounds with a hit are over-represented: about 2.3% of the library has one in this group of screens.

SMILES | proKLK7 act | V-ATPase pH | ADAM17 inh | ADAM10 inh | proKLK7 act conf | EDANS-DABCYL int | others
O=C(Oc1ccc2ccc(=O)oc2c1)c1ccccc1 | 241.5* | -2.5 | -374.3 | i | 589.2* | 593.5*
Cc1cc(C)c2nc3nc(C)c(C)cc3c(N)c2c1 | 50.2* | -59.8 | -197.1 | i | 34.3* | 41.0*
C[C@H](c1ccccc1)N1C[C@H](COCc2ccccc2)Oc2cc(N3CC[C@@H](N(C)C)C3)ccc2S1(=O)=O | -0.2 | / | 1.6 | -4.5 | / | /
COC(=O)C1CCC(CNC(=O)C(Cc2ccc3c(c2)OCO3)NC(C)=O)CC1 (stereo unspecified) | 0.7 | / | 3.5 | -4.0 | / | /
CCOC(=O)c1c(NC(=O)C2C3C=CC(C3)C2C(=O)O)sc2c1CCC(CC)C2 (stereo unspecified) | 0.2 | 3.4 | 4.6 | 0.0 | / | /
COc1ccc(C(=O)Nc2cccc(OC(=O)c3ccc(C)c(C)c3)c2)cc1 | 0.6 | -3.9 | 6.5 | 11.0 | / | /
COc1ccc(OC)c2c1C(=O)C(Cl)=C(Cl)C2=O | 7.2 | 5.3 | -2.9 | -1.7 | / | /
COc1ccc(OC)c(NC(=O)Cc2csc(NC(=O)Nc3ccccc3OC)n2)c1 | 0.4 | 2.2 | 3.5 | 4.6 | / | /
COc1ccc2cc(C(=O)C3CCCN(Cc4cccc(C)n4)C3)ccc2c1 (stereo unspecified) | 45.3* | -4.7 | -263.8 | i | -18.5 | -19.6
C#CCNC(=O)C[C@H]1C[C@@]2(C(=O)OC)C(=C[C@H](C(C)(C)C)O[C@@H]2C)N(Cc2ccccc2)C1=O | 0.1 | / | -2.6 | -4.5 | / | /
Cc1ccc(C2C3=C(CC(C)(C)CC3=O)Nc3onc(C)c32)cc1 (stereo unspecified) | 14.7* | 0.9 | -223.4 | i | -3.0 | -7.7
COc1ccc(Oc2c(C)oc3c(CN(C)C)c(O)ccc3c2=O)cc1 | 14.2* | -0.7 | -295.1 | i | 31.9* | 31.0*
Cc1ccc(S(=O)(=O)N2c3ccc(F)cc3C[C@H]2CSc2ccccc2)cc1 | / | / | 2.1 | 5.7 | / | /
C/C(=N\N=C1\NC(=O)CC(C(=O)O)S1)c1cccs1 (stereo unspecified) | 0.1 | 1.5 | -1.6 | 1.3 | / | /
CC(=O)N(C)C[C@@H]1Oc2cc(Br)ccc2S(=O)(=O)N([C@H](C)CO)C[C@@H]1C | -0.7 | / | -5.1 | -8.0 | / | /
CN1CCN(C(=O)/C=C\c2ccc(Cl)cc2)CC1 | -0.1 | -0.2 | -0.9 | 1.2 | / | /
COc1cc2c(cc1OC)CN(c1ccc3ccccc3n1)CC2 | 41.6* | 5.3 | -81.5 | -265.5 | 70.1* | 79.9*
COC(=O)C1=CN(Cc2ccc(OC)c(OC)c2)C=C(C(=O)OC)C1c1cccc(O)c1 | 16.6* | -1.2 | i | i | -55.4 | -70.0
CNc1cncc(-c2ccc(S(C)(=O)=O)cc2)n1 | 84.5* | / | i | i | 66.3* | 65.5*
COc1cc2c(cc1OC)C(=O)CCS2 | 14.3* | 2.2 | -87.5 | -238.2 | 15.7* | 22.0*
CCCn1c(=N)c(C(=O)NCC2CCCO2)cc2c(=O)n3cccc(C)c3nc21 (stereo unspecified) | 83.4* | -21.8 | i | i | 5.2 | 2.6
CCCOc1nccc2c1n(C)c(=O)n2C | 0.3 | / | -0.4 | -3.8 | / | /
CCCC(=O)N1CCC1(C)C(=O)Nc1ccc2nccnc2c1 (stereo unspecified) | 12.6* | / | -194.2 | i | 8.2 | 8.5*
C[C@@H]1CCN(C2CC2)S(=O)(=O)c2ccc(N3CC[C@@H](O)C3)cc2O1 | 0.2 | / | -3.9 | -10.1 | / | /
CC(c1ccccc1)C1CC(=O)N(Cc2ccco2)C1=O (stereo unspecified) | 118.7* | -0.8 | -2.3 | -3.7 | 1.9 | 0.3
SMILES | proKLK7 act | V-ATPase pH | ADAM17 inh | ADAM10 inh | proKLK7 act conf | EDANS-DABCYL int | others
COC(CNC(=O)[C@H](Cc1ccccc1)NC1(C(=O)NC2CCCCC2)CCCC1)OC | / | / | 2.4 | 3.0 | / | /
CCc1c(C)c2cc(Cl)c(O)c(CN3CCCC3)c2oc1=O | 37.0* | 8.0 | i | i | 67.9* | 68.7*
CCOC(=O)C1=C(C(=O)OCC)C2N(Cc3ccc(C#N)cc3)c3ccccc3[C@@]23C[C@@H](C(=O)OC)N(S(=O)(=O)c2ccccc2)C3=N1 (stereo partly specified) | -1.0 | / | 0.3 | 0.6 | / | /
Cc1cccc(Cn2cc(COC(=O)NCCc3ccccc3)nn2)c1 | -0.7 | / | -0.5 | 2.5 | / | /
CC(C)(C)C(=O)Nc1ccc(/C=C/C(=O)c2ccco2)cc1 | 78.1* | -0.5 | -70.3 | -176.3 | 53.4* | 47.6*
O=c1c2ccccc2ncn1Cc1ccc(Cl)cc1 | / | -2.1 | / | / | / | /
CNc1nc(N)c([N+](=O)[O-])c(Nc2cccc(Br)c2)n1 | / | / | -2.3 | 2.3 | / | /
O=C(c1ccco1)N1CCN(C(=O)c2cc3c(s2)-c2ccccc2OC3)CC1 | 22.9* | 7.5 | i | i | 3.8 | -67.5
NC(=O)NN=C1CCC(O)CC1CC(=O)O (stereo unspecified) | -2.3 | / | -3.6 | -9.2 | / | /
COCCCn1c(=N)c(C(=O)NCC2CCCO2)cc2c(=O)n3cccc(C)c3nc21 (stereo unspecified) | 121.1* | -59.3 | i | i | 61.4* | 71.0*
CC(=O)Nc1ccc(NC(=O)C(C)OC(=O)c2cccc(S(=O)(=O)N3CCCCC3)c2)cc1 (stereo unspecified) | -0.5 | 3.8 | 0.8 | 2.3 | / | /
COc1cc(/C=N/NC(=O)c2cccnc2)ccc1OCC(=O)Nc1ccccc1Cl | 0.0 | 2.4 | 0.5 | 1.8 | / | /
Cc1nn(-c2ccccc2)c(C)c1/C=N\N1CCN(Cc2ccccc2Cl)CC1 | 0.3 | / | 1.6 | 0.4 | / | /
C=CCn1c(=N)c(C(=O)NCCCOC)cc2c(=O)n3cccc(C)c3nc21 | 119.6* | -28.3 | i | i | 56.1* | 65.5*
Cc1cc(-c2nc3cccnc3s2)ccc1NS(=O)(=O)c1cccs1 | 71.4* | -2.8 | i | i | 66.0* | 56.8*
CNc1cncc(-c2ccc(O)cc2)n1 | 41.0* | / | i | i | 18.9* | 18.6*
COC(=O)c1cc(Cl)cc2c(C)c(C3(O)CCCCC3)[nH]c12 | -9.6 | -5.6 | -16.0 | -47.7 | / | /
COc1ccc2oc(=N)c(-c3nnc4n3CCCCC4)cc2c1 | -5.8 | 0.6 | -214.4 | i | / | /
COc1ccc(-n2nc3ccc(N)cc3n2)cc1Cl | 52.7* | -1.6 | -118.9 | -289.8 | 75.1* | 75.4*
Cc1ccc(-c2c(C)n([O-])c3c([n+]2=O)CCCCC3)cc1 | 0.5 | -1.2 | -2.4 | -7.2 | / | /
COc1ccc(N2CCN(C(=O)CN(c3ccccc3)S(=O)(=O)c3ccc(OC)cc3)CC2)cc1 | 0.1 | 4.2 | -0.9 | 0.0 | / | /
